{
  "source": "PubChem BioAssay (NCI)",
  "note": "The panel holds about 83,000 compounds, 20% with a hit somewhere; the sample as a whole holds those more often.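 Testing used 96-well plates and a 48-hour single-concentration exposure. Example: -40 means 40% of the starting cells died.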 Activity calls are given as the source filed them. How the source made its calls: active means growth percent below 10; inactive means the rest.",
  "data": [
    {"system": "MDA-MB-468 breast", "test": "NCI-60 one-dose screen, 48 h (100 = growth as untreated, 0 = no growth, -100 = all killed)", "conditions": "10 µM unless noted", "values": [
      {"smiles": "Cc1ccc(O)c(C(=O)O)c1", "growth": "106% (inactive)"},
      {"smiles": "Cc1ccc(C2=NN(c3ccc(S(N)(=O)=O)cc3)C(c3cn(-c4ccccc4)nc3-c3ccccc3)C2)cc1", "note": "(stereo unspecified)", "growth": "112% (inactive)"},
      {"smiles": "C=C(CBr)[C@@H]1CC[C@]2(COC(C)=O)CC[C@]3(C)[C@H](CC[C@@H]4[C@@]5(C)CCCNC(C)(C)[C@@H]5CC[C@]43C)[C@@H]12", "growth": "25.1% (inactive)"},
      {"smiles": "COC1C(OC(N)=O)C(O)C(Oc2ccc3c(O)c(NC(=O)c4ccc(O)c(CC=C(C)C)c4)c(=O)oc3c2C)OC1(C)C", "note": "(stereo unspecified)", "growth": "89% (inactive)"},
      {"smiles": "CC[C@@H](C(=O)[C@@H](C)[C@@H](O)[C@H](C)[C@@H]1O[C@@H]([C@@H](CC)C(=O)O)CC[C@@H]1C)[C@H]1OC2(C=C[C@@H](O)[C@]3(CC[C@@](C)([C@H]4CC[C@](O)(CC)[C@H](C)O4)O3)O2)[C@H](C)C[C@@H]1C", "note": "(stereo partly specified)", "growth": "-9.66% (active)"},
      {"smiles": "CC(=O)Nc1ccc2oc(=O)ccc2c1", "growth": "83% (inactive)"},
      {"smiles": "COc1ccc(C2C(c3nn[nH]n3)=C(N)Oc3c2ccc2ccccc32)cc1", "note": "(stereo unspecified)", "growth": "43.8% (inactive)"},
      {"smiles": "CN(C)c1cc(NN=C(c2ccc(O)cc2)c2ccc(O)cc2)c([N+](=O)[O-])cc1[N+](=O)[O-]", "growth": "102% (inactive)"},
      {"smiles": "O=C1[C@H]2Cc3c([nH]c4ccccc34)[C@@H](c3ccc(Cl)cc3)N2C(=O)CN1C1CCN(Cc2ccccc2)CC1", "growth": "27.3% (inactive)"},
      {"smiles": "COc1c(Br)cc(C(c2cc(Br)c(OC)c(Br)c2)c2ccccc2C(=O)O)cc1Br", "growth": "100% (inactive)"},
      {"smiles": "COc1ccc(NC(=O)/N=c2\\oc3c(OC)cccc3cc2-c2cc3ccccc3[nH]2)cc1", "growth": "61.1% (inactive)"}
    ]}
  ]
}
